This is an account of results in PubChem BioAssay (NCI).

About 79,000 compounds went through this panel and 15% of them were active in at least one assay; those are over-represented in the sample as a whole. Unmarked numbers belong to inactive results. Rule as the data show it: active = growth inhibition above about 70%; inactive = the rest.

A short description of this assay: NCI Yeast Anticancer Drug Screen. Data for the mgt1 strain (AID 153). The following applies: S. cerevisiae mgt1 mutant growth inhibition; at 1.2 µM; stronger effect = higher value. Put shortly:
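After exposure of the mgt1 yeast mutant to compound, growth was measured and reported as inhibition compared with vehicle controls.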
In the case of `CS(=O)(=O)SCc1ccc([N+](=O)[O-])cc1`, the growth inhibition is -2%.
On to `Cc1csc(=S)n1OC(=O)NC1CCCCC1`, for which the growth inhibition is 18%.
In the case of `CCOc1ccc(NC(=O)C2=C(C)NC(C)=C(C(=O)Nc3ccc(OCC)cc3)C2c2cccc([N+](=O)[O-])c2)cc1` it was -1%.
In the case of `CC(C)(C)N=C(NO)c1ccccc1` it was -2%.
As to `CCCCC/C(=C(\C#N)C(=O)OCC)c1ccccc1`, the growth inhibition is -3%.
In the case of `O=C(NCCCl)Sc1ccc(Cl)cc1`, the growth inhibition is 1%.
`O=C1Nc2ccc(Br)cc2C1=Nc1ccc2c(c1)OCO2`: the growth inhibition was -9%.
For the compound `CCC(C)OC(=O)Nc1ccc(C)c(NC(=O)OC(C)CC)c1` (configuration not stated), the growth inhibition is -2%.
Regarding `O=C(O)c1cc2ccc(Cl)cc2c(O)c1C1=CCCCC1`, the growth inhibition is 7%.
Regarding `CN(C)Cc1cc(N=Nc2ccc(Cl)cc2)ccc1OC(=O)c1ccccc1`, the growth inhibition is 0%.
In the case of `CN1CCN(C(=O)/C=C/C(=O)c2ccccc2)CC1` it was 2%.
For the compound `CCCC/C=C/C(C)(C(=O)OCC)C(=O)OCC`, the growth inhibition was -4%.
In the case of `Cc1nc(-c2cc3cc([N+](=O)[O-])ccc3oc2=O)cs1` it was -1%; in that of `Cc1nc2ccccc2nc1NNc1ccccc1`, 4%; in that of `CN(C)[C@@H]1C(=O)C(C(N)=O)=C(O)[C@@]2(O)C(=O)C3=C(O)c4c(O)cccc4C[C@H]3C[C@@H]12`, 0%.
For `COc1ccc(NC(=O)CC2SC(=Nc3ccccc3C)NC2=O)c([N+](=O)[O-])c1` (configuration not stated), the growth inhibition was -2%.
For `COc1cc(O)c2c(c1O)C(=O)c1cc(C)ncc1C2=O`, the growth inhibition is 5%.
